Source: PubChem BioAssay AID868 (SRMLSC, 2007)
The campaign covered roughly 190,000 compounds. About 3,500 (1.8%) were called active.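 Rule for the calls: active = inhibition above a set limit, 3 SD over mean compound inhibition (cut at about 8.4% in these data); inactive = the rest.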 For the sample, actives were picked, then their nearest neighbours and some compounds at random.

Test: RAM signaling blockers in budding yeast – dse1pr::URA3 reporter, 5-FOA selection, primary screen (AID 868);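 note: 0% = DMSO-only wells with no growth and 100% = 10 µM 1-NA-PP1 full growth; inhibition rescues growth on 5-FOA so higher OD means more RAM inhibition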
Conditions: S. cerevisiae dse1pr::URA3 reporter, 5-FOA growth OD615, 2 d; at 50 µM; hits give high values

Row | Structure (SMILES) | inhibition
1 | OCC#CC[N+]1(CC#Cc2ccccc2)CCCC1 | 2.58% (inactive)
2 | O=C(COC(=O)c1ccccc1)Nc1ccc(Cl)cc1C(=O)c1ccccc1 | 8.43% (active)
3 | O=C(Nc1cccc2ccccc12)N1CCC2(CC1)OCCO2 | 1.87% (inactive)
4 | CC1CCCCN1Cc1cccnc1 (stereo not given) | 1.23% (inactive)
5 | CC1=CC(=Cc2sc3ccccc3[n+]2C)C=C(C)O1 | 0.13% (inactive)
6 | Cc1ccnc(-n2c(C)cc(/C=C3\C(=O)NC(=S)N(C)C3=O)c2C)c1 | 1.13% (inactive)
7 | CCOC(=O)C1SC2(C(F)(F)C(F)F)CC1(O)c1c(c(OC)c3occc3c1OC)O2 (stereo not given) | 9.36% (active)
8 | COC(=O)N1C(c2ccccc2)C1c1ccccc1 (stereo not given) | 0.12% (inactive)
9 | O=C(CCNS(=O)(=O)c1ccccc1)Nc1ccc(Cl)cc1C(=O)c1ccccc1 | 2.12% (inactive)
10 | O=C(Nc1cccc(OC(=O)N2CCCCC2)c1)N1CCOCC1 | -1.26% (inactive)
11 | C=CCN(CC=C)C(=O)Nc1ccc(OCC)cc1 | 1.22% (inactive)
12 | NC(=O)Cn1cc(C(=O)c2ccccc2F)c2ccccc21 | 4.57% (inactive)
13 | COc1ccc(NC(=O)N2CCC3(CC2)OCCO3)c(OC)c1 | 4.37% (inactive)
14 | CN1CCN(C(=S)SCC(=O)Nc2ccc(Cl)cc2C(=O)c2ccccc2)CC1 | -0.25% (inactive)
15 | O=C(NC(c1ccc(Cl)cc1)P(=O)(Oc1ccccc1)Oc1ccccc1)OCc1ccccc1 (stereo not given) | 11.3% (active)
16 | CC(=O)Nc1ccccc1C(=O)OCC(=O)c1cccc2ccccc12 | 9.49% (active)
17 | Cc1ccc(-c2nn(CCC#N)cc2C(=O)O)cc1C | -0.13% (inactive)
18 | CC(Cc1cccs1)NCc1ccc(Cl)cc1 (stereo not given) | 1.87% (inactive)
19 | CN(C)P(=S)(Nc1ccccc1)C(Cl)(Cl)Cl (stereo not given) | 1.76% (inactive)
20 | Cc1ccc(-c2cc(C(=O)N3CCC4(CC3)OCCO4)no2)cc1 | -1.75% (inactive)
